Among the data in PubChem BioAssay AID449762 (Southern Research Specialized Biocontainment Screening …, 2010) are inhibition values, retold here.

The campaign covered roughly 330,000 compounds. About 1,900 (0.58%) were called active. Roughly 4% stayed inconclusive and do not appear here. Not all results are given here. Entries with a potency or affinity are not part of this list. A number with no mark means an inactive call. Rule as the data show it: inconclusive = inhibition above about 70% without an active follow-up result; inactive = below that.

The assay in a line: M. tuberculosis growth inhibition, HTS (AID 449762).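 Also: bacterial growth assessed after seven days of incubation.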 The note with it: M. tuberculosis H37Rv growth inhibition, 7H9 media; at 25 µM; stronger effect = higher value.
Regarding `Cc1nn(Cc2ccc(Cl)cc2Cl)c(C)c1NC(=O)Cn1nc([N+](=O)[O-])c(Cl)c1C`, the inhibition is 5.47%.
`S=C(NCc1ccc2c(c1)OCO2)NCc1ccc2c(c1)OCO2`: the inhibition is 2.49%.
The figure for `S=C(NCc1ccccc1)NCc1ccc2c(c1)OCO2` is 13%.
As for `CN1/C(=C\C(=O)COC(=O)c2ccc(O)c(O)c2)C(C)(C)c2ccccc21`, the inhibition was 25%.
Consider `Oc1ccc(CCNc2c3ccccc3nc3ccccc23)cc1O`, for which the inhibition is -2.38%.
For `O=C(Nc1ccc2c(c1)OCO2)c1c(F)c(F)c(F)c(F)c1F`, the inhibition was 2.74%.
The figure for `Cc1sc2ncnc(N3CCCCC3)c2c1C` is 5.45%.
With `Cc1ccc(OCC(=O)NNC(=O)C2CCN(c3ncnc4sc(C)c(C)c34)CC2)cc1`, the inhibition was 42%.
The figure for `CSc1ccccc1NC(=O)CN1c2ccccc2CC1C` (stereo not given) is 7.66%; for `CCOC(=O)Cc1csc(NC(=O)COc2ccccc2OCC)n1` it is -11.5%.
Consider `CCOC(=O)Cc1csc(NC(=O)CCSc2ccccc2)n1`, for which the inhibition is 5.94%.
As for `COC(=O)CSc1ncnc2c1sc1nc(N3CCOCC3)c3c(c12)CCCC3`, the inhibition was -2.32%.
The figure for `COC(=O)c1ccc(CSc2ncnc3c2sc2nc(N4CCOCC4)c4c(c23)CCCC4)o1` is -0.71%; for `O=c1cnnc(Nc2ccc(Nc3ccccc3)cc2)[nH]1` it is 14%; for `CC(C)c1ccc(NC(=O)CCS(=O)(=O)c2cccc3nonc23)cc1` it is 6.08%.
The figure for `O=C(C1CCC1)N1CCN(S(=O)(=O)c2ccc(F)cc2)CC1` is -11%.
As for `CCOc1ccc(/C=C2/C(=N)N3OC(C)=CC3=NC2=O)cc1OC`, the figure is 2.41%; as for `CN(CCO)c1cc(N2CCCCC2)c2nonc2c1[N+](=O)[O-]`, -7.07%; as for `CN(CCO)c1cc(N2CCC3(CC2)OCCO3)c2nonc2c1[N+](=O)[O-]`, -10.9%.
For the compound `Cc1cc(C)cc(NC(=O)CCn2c(=S)[nH]c3ccccc3c2=O)c1`, the inhibition is 3.81%.
`Cc1cccc(OCCCCNCc2ccccc2)c1`: the inhibition is 0.71%.
Regarding `Clc1ccc(Cl)c(OCCCCNCc2ccccc2)c1`, the inhibition was 6.87%.
For `COc1ccc(Br)cc1/C=C/c1ccc2cccc(O)c2n1`, the inhibition is 69.8%.
As to `COc1cc(Br)c(/C=C/c2ccc3cccc(O)c3n2)cc1OC`, the inhibition was 15.4%.
Turning to `On1c(-c2ccc(Cl)cc2)nc2ccccc21`, the inhibition was 67.2%.
As to `COc1cc(CNn2nnnc2N)cc(Br)c1OCc1c(Cl)cccc1Cl`, the inhibition was 0.85%.
In the case of `Cc1ccc(N2CCN(S(=O)(=O)N3CCCCC3)CC2)cc1C`, the inhibition was -2.98%.
As for `CCOC(=O)C1=C(C)NC(SCC(=O)Nc2cc(C)on2)=C(C#N)C1c1cccs1` (stereo not given), the figure is -1.09%; as for `CCOC(=O)C1=C(C)NC(SCC(N)=O)=C(C#N)C1c1cccs1` (stereo not given), -3.02%.
`O=C(COC(=O)c1cc(=O)[nH]c2ccccc12)NC(=O)c1ccccc1`: the inhibition was -1.53%.
As to `COc1ccc(Nc2nc(CC(C)=O)ns2)cc1OC`, the inhibition is -2.22%.
Regarding `O=C1CN(C(=O)CN2C(=O)NC(c3ccccc3)(c3ccccc3)C2=O)c2ccccc2N1`, the inhibition was -4.74%.
In the case of `O=C(c1ccc(-c2cccc(C(F)(F)F)c2)o1)N1CCCCCCC1`, the inhibition was 4.53%.
As for `CC(=O)N1CCN(C(=O)c2ccc(-c3cccc(C(F)(F)F)c3)o2)CC1`, the inhibition is -1.68%.
For `CCCCS(=O)(=O)N1CCC(C(=O)Oc2ccccc2OC)CC1`, the inhibition is 28.5%.
With `Cc1ccc(C(C(=O)Nc2ccc3c(c2)OCO3)N(C)C(=O)Cc2c[nH]c3ccccc23)cc1` (stereo not given), the inhibition is -1.34%.
The figure for `C/C(=C\C(=S)Nc1ccccc1)Nc1cccc2ccccc12` is 64.1%; for `C/C(=C\C(=S)Nc1ccccc1)Nc1ccccc1` it is 3.81%.
In the case of `O=C(CC1CCCCC1)NCCCN1CCOCC1`, the inhibition was -0.7%.
As for `O=C(CSc1nc2[nH]c(=O)cc(O)c2s1)Nc1ccc(Br)cc1`, the figure is -3.77%.
As for `CC(=O)N1CCc2cc(Br)cc(S(=O)(=O)NCC3CCCO3)c21` (stereo not given), the figure is 0.13%; as for `COc1cc2cc(C(=O)N(C)Cc3ccccc3)[nH]c2cc1OC`, 6.88%.
The figure for `COCCCn1c(SCc2ccccc2)nc2cc(OC)c(OC)cc2c1=N` is -2.27%; for `COCCCn1c(SCc2ccc(OC)cc2)nc2cc(OC)c(OC)cc2c1=N` it is -4.77%; for `O=C(CN1C(=O)NC2(CCCC2)C1=O)OCc1cccc(Br)c1` it is -6.4%.
For `O=C(NC1CCSc2ccccc21)c1ccccc1Cl` (stereo not given), the inhibition is 43.4%.
As for `O=C(NC1CCSc2ccccc21)c1ccccc1F` (stereo not given), the figure is 12.7%; as for `COc1ccc(OCc2n[nH]c(=S)n2-c2ccc(C)cc2)cc1`, 3.01%.
As for `Cc1cc(=O)[nH]c(N/N=C/c2c(C)nn(-c3ccc(F)cc3)c2Cl)n1`, the figure is 0.52%.
The figure for `Cc1ccc(-c2nc(N=Nc3ccc(O)cc3)n[nH]2)cc1` is 4.83%.
`Oc1ccc(N=Nc2n[nH]c(-c3ccc(Br)cc3)n2)cc1`: the inhibition is 4.79%.
As for `CCC(CO)Oc1cc(NC(=O)c2ccc(N)cc2)c2ncn(C(C)C)c2c1` (stereo not given), the figure is 4.76%; as for `COc1ccc(-c2cn[nH]c2-c2ccc(OCc3ccc([N+](=O)[O-])cc3)cc2O)cc1`, 8.94%; as for `CCOc1ccc(-c2[nH]ncc2-c2ccccc2)c(O)c1`, 9.38%.
As for `O=[N+]([O-])c1ccc(COc2ccc(-c3[nH]ncc3-c3ccccc3)c(O)c2)cc1`, the inhibition was -2.72%.
As for `COc1ccc(-c2[nH]ncc2-c2ccc(Cl)cc2)c(O)c1`, the inhibition is 41.7%.
The figure for `Cc1cc(N2C(=O)C3CC=CCC3C2=O)cc(C)c1Br` (stereo not given) is 4.22%; for `CC(=NNC(=O)c1ccc(NS(=O)(=O)c2ccc(Br)cc2)cc1)c1cccnc1` it is 9.29%.
As for `CC(C)Cc1nc2sc3c(=O)[nH]cnc3c2c2c1CCCC2`, the figure is 1.08%; as for `CCN(CC)C(=O)CNC(=S)N(CCCN1CCOCC1)Cc1cccs1`, 1.2%.
The figure for `CCc1cc(-c2[nH]ncc2-c2ccc([N+](=O)[O-])cc2)c(O)cc1OC` is 1.64%; for `CCCn1c(NC(=S)Nc2ccccc2)nc2ccccc21` it is 2.43%.
Turning to `CCCCn1c(NC(=S)Nc2ccccc2)nc2ccccc21`, the inhibition is 2.6%.
As for `CSc1nc2ccsc2c(=O)n1-c1ccccn1`, the figure is -2.21%; as for `CCn1c(C)nc2cc(C(=O)OCCC(F)(F)F)ccc21`, -1.06%; as for `CCn1c(C)nc2cc(C(=O)OC)ccc21`, -7.44%.
As for `COc1ccccc1C(=O)NC(CCSC)C(=O)OCC(=O)N1CCCC1=O` (stereo not given), the figure is -5.17%.
For the compound `COc1ccc(-c2c(C#Cc3ccsc3)c3cc(-c4ccc5cc[nH]c5c4)ccc3n2C)cc1`, the inhibition was -6.96%.
The figure for `CN(C)CCN(Cc1ccccc1)C(=O)[C@H](Cc1ccccc1)N1C(=O)c2ccccc2C1=O` is -1.93%; for `COc1ccc(NC(=O)CSc2nc(SC)ns2)c(OC)c1` it is 4.38%.
The figure for `CSc1nsc(SCC(=O)Nc2ccccc2C(N)=O)n1` is 2.11%; for `O=C1/C(=C/c2ccc([N+](=O)[O-])cc2)C=C(c2ccccc2)N1c1ccccc1` it is 10.5%.
`O=C(O)c1cccc(N2C(=O)/C(=C/c3ccc([N+](=O)[O-])cc3)C=C2c2ccccc2)c1`: the inhibition is 7.59%.
The figure for `COc1ccc(-n2c(SCC(=O)N3CCc4ccccc43)nnc2-c2c[nH]c3ccccc23)cc1` is 7.85%; for `COc1ccccc1N(CC(=O)NC(C)(C)C)C(=O)CCC(=O)Nc1nccs1` it is -0.5%; for `CC1(CCc2ccccc2)NC(=O)N(CC(=O)Nc2ccc(S(N)(=O)=O)cc2)C1=O` (stereo not given) it is 0.35%.
As for `NC[C@H](Cc1ccccc1)NCCCCC1CCCCC1`, the figure is -8.88%; as for `CNC[C@@H](C)NC[C@@H](Cc1ccccc1)NCCc1ccccc1`, 1.77%.
Regarding `COc1cccc(NC(=O)COC(=O)c2ccccc2SCC(=O)N2CCCC2)c1`, the inhibition is 5.04%.
As for `Cc1cc(=O)[nH]c(Nc2cccc(Cl)c2C)n1`, the figure is 1.14%.
Consider `O=C(NS(=O)(=O)c1ccccc1Cl)c1ccc[nH]1`, for which the inhibition is 2.54%.
As for `CCOc1ccc(C(C)NC(=O)Cc2ccccc2)cc1OCC` (stereo not given), the figure is -8.29%; as for `OCCN1CCN(c2nc(NCc3ccco3)c3ccccc3n2)CC1`, -0.19%; as for `OCCNc1nc(N2CCN(Cc3ccccc3)CC2)nc2ccccc12`, 5.92%.
The figure for `CCc1cccc(CC)c1NC(=O)CSc1nc2ccc(N3C(=O)C4C5C=CC(C5)C4C3=O)cc2s1` (stereo not given) is -11%; for `CCc1cccc(CC)c1NC(=O)CSc1nc2ccc(N3C(=O)C4C(C3=O)[C@H]3C=C[C@@H]4C3)cc2s1` (stereo not given in full) it is -9.69%; for `COc1cc(C(=O)Nc2cccc(S(=O)(=O)NCc3ccco3)c2)cc(OC)c1OC` it is 0.68%.
As for `COc1ccc(CCC(C)NC(=O)CCc2ccccc2)c(OC)c1` (stereo not given), the figure is 4.05%; as for `COc1cc(/C=N/NC(=O)c2cc3ccccc3cc2O)ccc1OCCN1CCCCC1`, 9.28%.
With `COc1cc(/C=N/NC(=O)c2csc3c2CCCC3)ccc1OCCN1CCOCC1`, the inhibition is -0.72%.
The figure for `COc1ccccc1CNC(=O)CN1CCN(S(=O)(=O)c2cccs2)CC1` is -5.5%; for `CSCCC(NS(=O)(=O)c1ccc(Cl)cc1)C(=O)OCC(=O)NC1CCCCC1` (stereo not given) it is 1.43%; for `COc1ccc(NC2=NC(C)(C)CS2)cc1` it is -0.92%.
The figure for `Cc1ccc(C(=O)CNc2ccc(Br)cc2)cc1` is 2.6%; for `Cc1ccc(C(=O)CCNc2ccc(Br)cc2)o1` it is -5.24%.

What is called inhibition is the drop in the measured response relative to a control, in per cent.
